Bioassay records: PubChem, Broad Institute
In the library only some 2.5% were active in any assay of this set; here they are far more common.
Ecoli rRNA inh: inhibitors of bacterial rRNA selective over humanized ribosomes; E. coli WT GFP vs humanized-ribosome RFP mutants, fluorescence, 24 h; hits give low values; DMSO median 0, no signal -100; GFP signal change (wild-type ribosome), % (no concentration beside the values); 350,000 compounds, 1.6% hits; AID 720706;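 active = significant combined selectivity score with lowered wild-type GFP, culture density cut under 30%, mutant RFP and density less affected; inactive = any of these conditions unmet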
CASP6 VEID inh: caspase-6 (human) enzyme inhibition | P55212 | purified caspase-6, Z-VEID-R110 cleavage fluorescence | inhibition, % at 12.5 µM | 350,000 compounds, 0.53% hits;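 active = mean inhibition across replicates at least about 35%, with every replicate also reaching that limit, limit read from the data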;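 note: 0% = median of neutral control wells and 100% = no fluorescence left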
Target sequence (P55212 24-179 limits assumed): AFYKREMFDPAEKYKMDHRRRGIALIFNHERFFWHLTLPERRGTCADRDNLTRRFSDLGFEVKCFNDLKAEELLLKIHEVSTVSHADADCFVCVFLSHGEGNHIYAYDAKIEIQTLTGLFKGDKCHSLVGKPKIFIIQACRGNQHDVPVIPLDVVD
Target sequence (P55212 194-293 limits assumed): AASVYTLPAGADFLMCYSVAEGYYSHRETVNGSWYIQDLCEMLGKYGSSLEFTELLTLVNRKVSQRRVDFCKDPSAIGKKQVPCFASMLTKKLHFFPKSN
RAD52 anneal inh: RAD52 (human) annealing inhibition | recombinant RAD52 DNA annealing, FRET fluorescence | AID 651710 | 360,000 compounds, 0.46% hits | inhibition, % at 18.7 µM | P43351;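 active = every replicate showing at least 50% inhibition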
AF4-AF9 inh: MLL-AF4/AF9 protein interaction inhibition; 350,000 compounds, 0.47% hits; AlphaScreen, biotin-AF4 peptide binding to FLAG-AF9; inhibition, % at 10 µM;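 active = every replicate reaching a set inhibition limit, whatever the replicate mean, cut at about 25% in these data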;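 note: 0% = plate neutral control median and 100% = total signal loss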
NSD2 inh: NSD2 (human) methyltransferase inhibition | O96028 | NSD2 peptide methylation, AlphaScreen, 120 min | inhibition, % at 12.5 µM | 310,000 compounds, 0.54% hits; in the data active = inhibition above about 50%
Active calls of the source: *; . = no result shown.

SMILES | Ecoli rRNA inh | CASP6 VEID inh | RAD52 anneal inh | AF4-AF9 inh | NSD2 inh
CC1=NN(c2ccc(Cl)c(C(=O)O)c2)C(=O)/C1=C\c1ccc(-c2ccc(C(=O)O)cc2)o1 | 12 | 54* | -40 | 0 | 8
CO[C@H]1CN(C)C(=O)c2ccc(NC(=O)C3CC3)cc2OC[C@@H](C)N(C(=O)c2ccccc2F)C[C@H]1C | 0 | 4 | 1 | -3 | .
O=C1/C(=C/c2cccs2)SC(=S)N1CC(=O)N1CCCCC1CCO (centres undefined) | -25* | 3 | -23 | 9 | 7
CCOC(=O)c1c(C)oc2c1c(C(c1cccnc1)N1CCOCC1)c(O)c1ccccc12 (centres undefined) | . | . | . | . | 2
CCCCCCCC/C=C\CCCCCCCC(=O)O | . | 7 | -11 | -20 | .
O=C(C[C@H]1CC[C@H]2[C@@H](COC[C@H](O)CN2S(=O)(=O)c2ccccc2)O1)NCC1CCCCC1 | -3 | 0 | 83* | 33* | .
COc1cccc(NC(=O)C[C@H]2CC[C@H]3[C@@H](COc4ccc(NC(=O)C5CCC5)cc4C(=O)N3C)O2)c1 | -6 | . | . | . | .
CN(C)CC(=O)N1CCCCN2[C@@H](CO)[C@@H](c3ccc(/C=C/c4ccccc4)cc3)[C@@H]2C1 | 2 | 4 | 71* | 4 | .
O=C(CN1C(=O)NC2(CCOc3ccccc32)C1=O)c1ccc(Cl)cc1 (centres undefined) | -19 | 78* | -6 | 1 | -4
CC=Cc1ccc2n(c1=O)C[C@@H]1[C@@H](CO)[C@H](C(=O)NCC(F)(F)F)[C@H]2N1C(C)=O (mixture of isomers) | 0 | 2 | -1 | 0 | .
[O-][n+]1c2ccccc2[n+]([O-])c2cc(O)ccc21 | -12 | 68* | -6 | 10 | 20
CC(=O)Nc1ccc2c(c1)CC(=O)N(C)C[C@H](C)[C@@H](CN(C)C)O2 | 0 | . | . | . | .
C[C@@H]1CN([C@@H](C)CO)C(=O)c2cccc(NC(=O)C3CCOCC3)c2O[C@H]1CN(C)Cc1ccc(C(F)(F)F)cc1 | -6 | -2 | 12 | -1 | .
C[C@H]1CN([C@@H](C)CO)C(=O)c2cc(NS(=O)(=O)c3cn(C)cn3)ccc2O[C@@H]1CN(C)Cc1ccccc1 | -1 | -1 | -10 | 1 | .
COc1ccc(CNC(=O)C[C@H]2C=C[C@H](NC(=O)c3ccc4c(c3)OCO4)[C@H](CO)O2)cc1 | 0 | 2 | 7 | -6 | .
O=C(c1ccccc1)N1CC[C@H]2[C@H](CO)Nc3ccc(-c4ccccc4F)cc3[C@H]21 | -16 | -1 | 11 | -4 | .
O=C(c1cc(Cl)nc2ccccc12)N(Cc1nnc(-c2ccc(Cl)cc2)o1)C1CC1 | -27* | 0 | -6 | -1 | -1
[N-]=[N+]=NC[C@H](Cc1ccccc1)N1CC[C@@H](OCc2ccccc2)CCC1=O | -25* | 3 | -15 | -1 | .
COc1ccc(NC(=O)CC(=O)Nc2ccc(OC)cc2OC)c(OC)c1 | . | . | . | . | -2
O=C1C(Sc2ccccc2)=C[C@@]2(O)CC[C@@H](O)[C@]1(Sc1ccccc1)[C@H]2O | -23* | 3 | -13 | 2 | .
O=C(CSc1nnc(Nc2ccccc2F)s1)NC(=O)CN1CCCC1=O | 8 | 42* | -4 | -1 | 4
O=C1C=C(Nc2ccc(F)cc2)c2ccccc2C1=O | -16 | 40* | -9 | 3 | 6
CC(C)(Cc1ccc(O)cc1)NC(=O)CC(=O)N/N=C/c1ccc(Cl)cc1 | -1 | 0 | -9 | -6 | -3
Cc1cccc2cc(CN(CCN(C)C)C(=S)NCc3ccco3)c(=O)[nH]c12 | . | . | . | . | 11
O=C(CN1CCCCC1)Nc1cc(Cl)ccc1Oc1ccccc1 | -50 | 1 | -9 | -2 | -5
SMILES | Ecoli rRNA inh | CASP6 VEID inh | RAD52 anneal inh | AF4-AF9 inh | NSD2 inh
Cc1cc(C)nc(NC(=O)c2ccc(COc3ccccc3Cl)cc2)c1 | -24* | -6 | -7 | -1 | -3
S=c1[nH]nc(SCc2ccccc2)c2[nH]cnc12 | -17* | 4 | -21 | -4 | 1
CC(O)CNCCCOc1ccc(Cl)cc1C(C)(C)C (centres undefined) | -41* | 4 | 19 | 4 | 13
CCOC(=O)c1cn[nH]c1NC(=S)Nc1ccc(Cl)cc1 | -41* | 1 | -15 | -1 | -2
CCCN1CCC2(CC1)CN(Cc1ccc3c(c1)OCO3)[C@H](CO)c1[nH]c3cc(OC)ccc3c12 | -6 | -2 | 87* | 30* | .
O=C(c1ccccc1)N1CCN(CC(O)Cn2ccc3ccccc32)CC1 (centres undefined) | 0 | 3 | -13 | 2 | -2
CC(=O)Oc1ccc(/C=C2/CCc3ccccc3C2=O)cc1 | -31* | 2 | -10 | -2 | 35
CCOC(=O)/C=C(\C)Sc1cc(O)c2ccccc2c1O | -58 | 94* | -2 | 19 | .
COc1ccc2c3c(n(C)c2c1)[C@@H](CO)NCC31CCN(Cc2cc(F)ccc2F)CC1 | -3 | 2 | 14 | 32* | .
CC(C)CC#Cc1cnc2c(c1)C(=O)N([C@@H](C)CO)C[C@H](C)[C@H](CN(C)C(=O)c1ccc3c(c1)OCO3)O2 | -1 | 0 | 14 | -2 | .
O=C(c1cc(COc2c(F)cccc2F)on1)N1CCc2ccccc2C1 | -23* | 1 | -4 | -2 | .
COc1cc(/C=N/NC(=O)Cn2nnc3ccccc32)ccc1O | 15 | 2 | -6 | 2 | 0
Cc1cc(OC(=O)c2ccccc2Cl)c([N+](=O)[O-])c(=O)[nH]1 | 9 | 3 | -10 | -15 | .
Cc1ccc2nc(SCC(=O)c3ccc4c(c3)OCO4)[nH]c2c1 | -23* | -1 | -24 | . | 1
COc1ccc2c3c(n(C)c2c1)[C@H](CO)NCC31CCN(CC2CCCC2)CC1 | 3 | -4 | 38 | 14 | .
O=C(NC(=S)NCc1ccco1)c1ccc([N+](=O)[O-])cc1 | -5.5* | 2 | -9 | 7 | 10
CS(=O)(=O)c1ccc(Cl)c(NC(=O)CSc2n[nH]c(N)n2)c1 | 6 | 0 | -1 | 0 | 0
COc1ccccc1CN(C)C(=O)CN1CCN(CC(=O)Nc2ccccc2Cl)CC1 | -6 | 36* | -16 | 1 | 1
CCCn1c(C)nc2c(c1=O)c1nc3ccccc3nc1n2CCC1=CCCCC1 | . | . | . | . | -3
CSc1ccccc1NC(=O)Nc1ccccc1 | -13 | 44* | -4 | 10 | -1
CC(=O)Nc1ccc2c(c1)CC(=O)N(C)C[C@@H](C)[C@H](CN(C)C)O2 | 0 | . | . | . | .
Cc1cccc(-c2ccc(C3[C@H]4CNC[C@@H]3N4C(=O)Nc3ccc(F)cc3)cc2)c1 (some centres undefined) | 2 | 0 | -39 | 1 | .
COc1ccccc1Nc1cc(C(=O)NCc2cccnc2)c2ccccc2n1 | -9 | 1 | -10 | -6 | -2
CO[C@@H]1CN(C)C(=O)c2cc(NC(=O)c3ccccc3)ccc2OC[C@@H](C)N(C(=O)C2CC2)C[C@@H]1C | -3 | -2 | -2 | 4 | .
O=C(Cc1cccnc1)N1CC(=O)N2[C@H](CO)[C@@H](c3ccc(-c4cccc(F)c4)cc3)[C@@H]2C1 | 4 | . | . | . | .
